Measured values published in PubChem BioAssay (Tox21).
Inconclusive results are not listed. Active and inactive are the calls of the source. Unless noted, calls come from the whole dose curve; as a rule, active = well fitted curve in the direction sought with a large enough effect in the repeat runs; inconclusive = weak or mixed curves; inactive = no such curve, though single readings can be large; an effect the other way counts as inactive or inconclusive.

What was measured:
[1] = qHTS assay to identify small molecule antagonists of the estrogen receptor alpha (ER-alpha) signaling pathway using the BG1 cell line in the presence of 0.1 nM 17-beta-estradiol - cell viability counter screen (AID 1259241); note: nearly all actives have a fitted effect of over 40% in size
In short: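 Cells were plated and left 24 hr, compounds in DMSO were pinned in, 17beta-estradiol was added to 0.1 nM final, and after 22 hr CellTiter-Fluor reagent was added for 30 min before fluorescence was read.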

[2] = molecular target: Androgen receptor (Homo sapiens) (UniProt P10275); test: qHTS assay to identify small molecule antagonists of the androgen receptor (AR) signaling pathway using the MDA cell line in the presence of 0.5 nM R1881 (AID 1259243); note: nearly all actives have a fitted effect of over 50% in size
In short: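 Inhibition of R1881 (0.5 nM final) induced reporter signal was measured in human MDA-kb2 cells; note the MMTV promoter also responds to GR. Exposure lasted 16 hr at 37C.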

[3] = molecular target: Estrogen receptor (Homo sapiens) (UniProt P03372); test: qHTS assay to identify small molecule antagonists of the estrogen receptor alpha (ER-alpha) signaling pathway using the BG1 cell line in the presence of 0.1 nM 17-beta-estradiol (AID 1259244); note: nearly all actives have a fitted effect of over 50% in size
In short: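 Quantitative high-throughput screen in VM7Luc4E2 cells: compound plus 0.1 nM E2 (final), 22 h, 37C, 5% CO2; ONE-Glo added, 30 min room temperature, luminescence measured.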

[4] = qHTS assay to identify small molecule HDAC inhibitors (AID 1259364); note: top concentration of the series differs between compounds; nearly all actives have a fitted effect of over 45% in size
In short: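 Endogenous HDAC class I/II activity was measured in wild-type HCT-116 cells by HDAC-Glo luminescence after 2 h compound treatment.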

[5] = qHTS assay to identify small molecule HDAC inhibitors - cell viability counter screen (AID 1259365); note: series mostly up to about 92 µM; nearly all actives have a fitted effect of over 50% in size
In short: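 Counter screen in wild-type HCT-116 cells: compounds dissolved in DMSO are pin-transferred onto overnight-plated cells and left 2hr at 37C. ATP-based CellTiter-Glo luminescence then measures viable cells.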

[6] = qHTS assay to identify small molecule agonists of the sonic hedgehog signaling (Shh) pathway - cell viability counter screen (AID 1259366); note: nearly all actives have a fitted effect of over 50% in size
In short: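 Cells are plated at 2,000 per well and left 4hr at 37C, 5% CO2 before compound addition. After 23hr of treatment, CellTiter-Fluor reagent is added for 1hr at 37C and fluorescence is measured.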

[7] = qHTS assay to identify small molecule antagonists of the sonic hedgehog signaling (Shh) pathway - cell viability counter screen (AID 1259367); note: nearly all actives have a fitted effect of over 55% in size
In short: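 Cells: 3T3 Gli1-Luc, 2,000/well, 4 hr pre-incubation. Compounds in DMSO, then conditioned medium. Incubation 24 hr, 37C, 5% CO2. CellTiter-Fluor at 23 hr, 1 hr, fluorescence.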

[8] = qHTS assay to identify small molecule agonists of the sonic hedgehog signaling (Shh) pathway (AID 1259368; calls by dose curve;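 note: NIH/3T3-derived 3T3Gli1-Luc cells carrying a stable Gli1-driven firefly luciferase reporter; series mostly up to about 92 µM; nearly all actives have a fitted effect of over 15% in size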)
In short: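 Luminescent signal was taken as a measure of Gli1-controlled luciferase expression in stably transfected NIH/3T3-derived cells that had been treated for 24 hr with compounds delivered in DMSO.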

[9] = qHTS assay to identify small molecule antagonists of the sonic hedgehog signaling (Shh) pathway (AID 1259369; calls by dose curve; note: nearly all actives have a fitted effect of over 45% in size; note: potency is the fitted concentration of half-maximal effect)
In short: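 Screening used 3T3Gli1-Luc cells at 2,000 per well, compounds delivered in DMSO, and conditioned medium as agonist stimulus; plates incubated 24hr at 37 C and 5% CO2 before a 30min luciferase step.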

[10] = molecular target: Estrogen receptor beta (Homo sapiens) (UniProt Q92731); test: qHTS assay to identify small molecule agonists of the estrogen receptor beta (ER-beta) signaling pathway (AID 1259377; active = well fitted activation curve with a large enough effect in the signal ratio in the repeat runs, not every such curve was filed as active; the % refers to the signal ratio)
In short: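 Agonist mode cell assay in GripTite HEK293T cells expressing an ER-beta fusion that drives beta-lactamase from an Upstream Activator Sequence; 16 hr compound exposure at 37C, then 2 h LiveBLAzer B/G FRET substrate at room temperature, fluorescence read-out.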

[11] = qHTS assay to identify small molecule agonists of the androgen receptor (AR) signaling pathway in the presence of an antagonist - cell viability counter screen (AID 1259379);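 note: MDA-kb2 human breast cancer cells carrying an MMTV luciferase reporter; series mostly up to about 92 µM; nearly all actives have a fitted effect of over 25% in size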
In short: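 In MDA-kb2 cells (human breast carcinoma, MMTV-luciferase), compounds at 15 concentrations plus 3.0uM nilutamide; 16 hr, 37C, 0% CO2; CellTiter-Fluor fluorescence read for viability.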

[12] = qHTS assay to identify small molecule agonists of the estrogen receptor beta (ER-beta) signaling pathway - cell viability counter screen (AID 1259380); note: nearly all actives have a fitted effect of over 30% in size
In short: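 Viability of ER-beta-UAS-bla HEK293T cells was determined by CellTiter-Glo luminescence following 16 hr treatment with test compounds at 37C.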

[13] = molecular target: Androgen receptor (Homo sapiens) (UniProt P10275); test: qHTS assay to identify small molecule agonists of the androgen receptor (AR) signaling pathway in the presence of an antagonist (AID 1259381; calls by dose curve; note: nearly all actives have a fitted effect of over 15% in size)
In short: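 Here, 15-concentration compound series were pin-transferred onto MDA-kb2 MMTV-luciferase cells already dosed with nilutamide (3.0uM final). After 16hr at 37C, ONE-Glo was added and luminescence read 30min later at room temperature.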

[14] = qHTS assay to identify small molecule antagonists of the estrogen receptor beta (ER-beta) signaling pathway - cell viability counter screen (AID 1259382);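 note: HEK293T cells carrying ER-beta-UAS-bla reporter stimulated with estradiol; series mostly up to about 92 µM; nearly all actives have a fitted effect of over 55% in size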
In short: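 Tox21 10K library tested in qHTS format on ER-beta-bla HEK293T cells stimulated with 1nM E2; 16 hr treatment at 37C. Same-well CellTiter-Glo luminescence served as the cell viability measure.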

[15] = molecular target: Estrogen receptor (Homo sapiens) (UniProt P03372); test: qHTS assay to identify small molecule agonists of the estrogen receptor alpha (ER-alpha) signaling pathway in the presence of an antagonist (AID 1259383; calls by dose curve; note: top concentration of the series differs between compounds; nearly all actives have a fitted effect of over 15% in size)
In short: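 In VM7Luc4E2 cells, 4,000 per well, compounds at 15 concentrations were co-incubated 22hr at 37C with 10.0nM final ICI-182,780. Luminescence from the stably transfected 4×ERE-luciferase reporter was recorded 30min after ONE-Glo addition.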

[16] = qHTS assay to identify small molecule agonists or antagonists of the thyroid stimulating hormone receptor (TSHR) signaling pathway - wild type cell line counter screen (AID 1259384; calls by dose curve)
In short: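 Counter screen in untransfected Hek293: compounds (15-point titration, triplicate) plus phosphodiesterase inhibitor Ro20-1724 added after 18 h plating; 30 min RT. Intracellular cAMP via competitive d2/cryptate immunoassay, 1 h incubation.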

[17] = molecular target: Thyrotropin receptor (Homo sapiens) (UniProt P16473); test: qHTS assay to identify small molecule antagonists of the thyroid stimulating hormone receptor (TSHR) signaling pathway (AID 1259385; calls by dose curve; note: nearly all actives have a fitted effect of over 20% in size)
In short: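 Antagonist mode: compound-treated TSHR-expressing HEK293 cells were stimulated with 1.5 ng/mL TSH (final) in presence of Ro20-1724 for 30 min at RT. HTRF cAMP detection after 1 h; each compound tested at 15 concentrations, triplicate.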

[18] = qHTS assay to identify small molecule antagonists of the androgen receptor (AR) signaling pathway using the MDA cell line in the presence of 0.5 nM R1881 - cell viability counter screen (AID 1259242); note: nearly all actives have a fitted effect of over 45% in size
In short: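 Fluorescence from CellTiter-Fluor, which reports protease activity of live cells, was read 30 min after reagent addition to MDA-kb2 cells that had been incubated 16 hr with compound and 0.5 nM R1881.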

[19] = qHTS assay to identify small molecule phospholipidosis (PLD) inducers (AID 1259344; active = well fitted curve in the direction sought with a large enough effect; an effect the other way counts as inactive or inconclusive)
In short: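 Phospholipidosis is scored by imaging LipidTOX-stained pits in HepG2 cells exposed to compound for 24 h at 37 C; pit counts and integrated intensities per well and per cell serve as outputs.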

[20] = molecular target: Estrogen receptor beta (Homo sapiens) (UniProt Q92731); test: qHTS assay to identify small molecule antagonists of the estrogen receptor beta (ER-beta) signaling pathway (AID 1259378; active = well fitted inhibition curve with a large enough effect in the signal ratio in the repeat runs, not every such curve was filed as active; the % refers to the signal ratio)
In short: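 Antagonist mode: compounds added to beta-lactamase reporter HEK293T ER-beta-UAS cells stimulated with E2 (1nM final), 16 hr at 37C. LiveBLAzer B/G FRET substrate, 2 hours room temperature, fluorescence read-out.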

Measured: Potency

Sequence of Estrogen receptor beta (Homo sapiens) (Q92731 whole entry, looked up, the tested form may be a part): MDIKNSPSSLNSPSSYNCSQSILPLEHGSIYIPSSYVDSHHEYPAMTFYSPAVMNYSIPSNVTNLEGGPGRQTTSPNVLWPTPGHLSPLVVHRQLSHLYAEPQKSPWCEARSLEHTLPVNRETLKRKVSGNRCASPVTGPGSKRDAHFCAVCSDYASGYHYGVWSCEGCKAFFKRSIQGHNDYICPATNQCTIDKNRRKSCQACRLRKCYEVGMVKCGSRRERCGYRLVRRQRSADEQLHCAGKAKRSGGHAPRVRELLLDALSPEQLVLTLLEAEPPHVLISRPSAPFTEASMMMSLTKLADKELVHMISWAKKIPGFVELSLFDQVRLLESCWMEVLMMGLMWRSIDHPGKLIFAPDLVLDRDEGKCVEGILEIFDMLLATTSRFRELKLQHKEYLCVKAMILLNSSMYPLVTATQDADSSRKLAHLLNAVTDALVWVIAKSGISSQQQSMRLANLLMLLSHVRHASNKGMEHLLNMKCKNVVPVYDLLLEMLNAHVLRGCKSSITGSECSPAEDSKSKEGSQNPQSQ
Sequence of Thyrotropin receptor (Homo sapiens) (P16473 whole entry, looked up): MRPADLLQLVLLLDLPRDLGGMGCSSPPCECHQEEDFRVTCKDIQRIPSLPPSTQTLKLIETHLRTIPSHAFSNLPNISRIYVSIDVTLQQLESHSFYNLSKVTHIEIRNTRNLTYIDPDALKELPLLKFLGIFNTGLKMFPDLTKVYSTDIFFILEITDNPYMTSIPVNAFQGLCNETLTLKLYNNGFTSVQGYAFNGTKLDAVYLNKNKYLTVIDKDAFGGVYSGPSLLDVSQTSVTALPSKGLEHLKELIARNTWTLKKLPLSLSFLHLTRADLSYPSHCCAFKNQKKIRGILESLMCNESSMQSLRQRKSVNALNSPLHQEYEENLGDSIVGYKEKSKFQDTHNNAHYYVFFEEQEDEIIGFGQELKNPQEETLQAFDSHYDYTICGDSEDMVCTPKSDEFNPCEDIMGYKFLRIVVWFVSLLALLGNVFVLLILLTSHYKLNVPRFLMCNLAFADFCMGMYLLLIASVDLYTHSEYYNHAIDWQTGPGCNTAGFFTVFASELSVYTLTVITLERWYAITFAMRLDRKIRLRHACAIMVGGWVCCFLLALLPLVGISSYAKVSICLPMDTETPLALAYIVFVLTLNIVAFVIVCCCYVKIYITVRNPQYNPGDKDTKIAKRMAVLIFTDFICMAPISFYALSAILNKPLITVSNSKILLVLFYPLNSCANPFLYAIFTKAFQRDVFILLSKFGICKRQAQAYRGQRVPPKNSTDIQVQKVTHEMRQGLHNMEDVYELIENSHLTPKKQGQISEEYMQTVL
Sequence of Androgen receptor (Homo sapiens) (P10275 whole entry, looked up): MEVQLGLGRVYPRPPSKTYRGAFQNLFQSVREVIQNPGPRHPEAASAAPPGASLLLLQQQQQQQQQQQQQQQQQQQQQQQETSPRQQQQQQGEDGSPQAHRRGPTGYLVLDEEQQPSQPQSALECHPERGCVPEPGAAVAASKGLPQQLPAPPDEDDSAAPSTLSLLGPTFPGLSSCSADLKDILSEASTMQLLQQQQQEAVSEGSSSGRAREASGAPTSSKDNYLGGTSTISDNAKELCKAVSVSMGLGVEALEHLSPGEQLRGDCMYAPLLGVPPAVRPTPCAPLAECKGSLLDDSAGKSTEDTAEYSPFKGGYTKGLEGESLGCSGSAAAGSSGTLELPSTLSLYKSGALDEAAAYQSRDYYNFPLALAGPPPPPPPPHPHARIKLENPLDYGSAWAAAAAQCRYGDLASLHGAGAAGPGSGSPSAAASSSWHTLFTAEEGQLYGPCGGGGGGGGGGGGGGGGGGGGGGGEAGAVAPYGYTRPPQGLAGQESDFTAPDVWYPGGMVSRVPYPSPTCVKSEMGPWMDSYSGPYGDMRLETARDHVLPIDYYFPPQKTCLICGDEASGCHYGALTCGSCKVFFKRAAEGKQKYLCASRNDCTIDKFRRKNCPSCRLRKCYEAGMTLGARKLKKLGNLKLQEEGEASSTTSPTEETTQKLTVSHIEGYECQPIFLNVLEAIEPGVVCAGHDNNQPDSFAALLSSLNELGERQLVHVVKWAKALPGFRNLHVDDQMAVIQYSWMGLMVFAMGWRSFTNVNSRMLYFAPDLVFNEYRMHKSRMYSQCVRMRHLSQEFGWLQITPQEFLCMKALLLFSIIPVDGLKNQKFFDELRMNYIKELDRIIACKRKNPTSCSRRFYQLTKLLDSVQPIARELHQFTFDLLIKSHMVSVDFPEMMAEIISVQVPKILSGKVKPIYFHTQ
Sequence of Estrogen receptor (Homo sapiens) (P03372 whole entry, looked up): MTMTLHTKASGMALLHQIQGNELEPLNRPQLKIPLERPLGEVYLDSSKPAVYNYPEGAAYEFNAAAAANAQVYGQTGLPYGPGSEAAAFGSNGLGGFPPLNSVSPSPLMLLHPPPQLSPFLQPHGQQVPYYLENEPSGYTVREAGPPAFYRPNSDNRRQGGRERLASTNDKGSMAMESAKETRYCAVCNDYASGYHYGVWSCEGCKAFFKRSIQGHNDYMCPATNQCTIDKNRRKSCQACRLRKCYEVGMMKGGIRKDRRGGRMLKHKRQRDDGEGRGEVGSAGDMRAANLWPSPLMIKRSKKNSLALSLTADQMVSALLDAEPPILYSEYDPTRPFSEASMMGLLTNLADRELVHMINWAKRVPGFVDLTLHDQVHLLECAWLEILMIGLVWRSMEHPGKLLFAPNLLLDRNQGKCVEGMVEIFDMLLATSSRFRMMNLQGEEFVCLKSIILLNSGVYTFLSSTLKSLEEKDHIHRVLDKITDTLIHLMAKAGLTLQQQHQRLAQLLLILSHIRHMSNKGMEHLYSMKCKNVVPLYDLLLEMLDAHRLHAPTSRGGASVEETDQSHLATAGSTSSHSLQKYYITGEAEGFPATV

Clc1ccc2ccccc2c1
not listed: [18] | [19] | [20]
inactive: all other assays above

C=CC(C)(CCC=C(C)C)OC(=O)c1ccccc1N (stereo not given)
not listed: [2] | [3] | [10] | [13] | [15] | [16] | [19] | [20]
inactive: all other assays above

CCCN(CCOc1c(Cl)cc(Cl)cc1Cl)C(=O)n1ccnc1
active: [9] 6.24 µM
not listed: [2] | [3] | [13] | [15] | [19] | [20]
inactive: all other assays above

N#CC1(N=NC2(C#N)CCCCC2)CCCCC1
active: [9] 21.7 µM
not listed: [2] | [3] | [10] | [13] | [15] | [16] | [19] | [20]
inactive: all other assays above

CC1(C)CC(=O)CC(C)(C)N1[O]
not listed: [2] | [3] | [6] | [13] | [15] | [17] | [19] | [20]
inactive: all other assays above

CC(C)CCON=O
not listed: [2] | [3] | [9] | [13] | [15]
inactive: all other assays above

C[C@H]1[C@@H]2Cc3ccc(O)cc3[C@@]1(C)CCN2C
not listed: [2] | [3] | [6] | [9] | [13] | [15] | [16]
inactive: all other assays above

OCCCl
inactive: [1] | [18] | [4] | [5] | [6] | [7] | [8] | [10] | [11] | [12] | [14]

CC1(C)[C@H](C(=O)O[C@H](C#N)c2cccc(Oc3ccccc3)c2)[C@@H]1C=C(Br)Br
not listed: [3] | [15] | [18] | [19]
inactive: all other assays above

CCC1CCC(=O)O1 (stereo not given)
not listed: [2] | [3] | [10] | [13] | [15] | [19] | [20]
inactive: all other assays above
